Results filed as inconclusive are left out. The source made the active and inactive calls. The calls were made as follows: active = hit-call score of the fitted dose curve at least 0.9, where 1 is the maximum; inconclusive = response in the unintended direction; inactive = score below 0.9.

The experiment has as its target zebrafish Estrogen Receptor (ER1), esr1 (gene 259252) (UniProt P57717). The experiment in a line: ATG_zfER1_EcoTox2: Attagene TRANS-FACTORIAL EcoTox-2 HepG2 Assay for zebrafish Estrogen Receptor (ER1). The method, then: ATG_EcoTox2 is a cell-based, multiplexed assay created by modifying the existing Attagene TRANS-FACTORIAL system to include a panel of nuclear receptors from some or all the following species: human (Homo sapiens), african clawed frog (Xenopus laevis), rainbow trout (Oncorhynchus mykiss), japanese medaka (Oryzias latipes), and zebrafish (Danio rerio). The ECOTOX2-FACTORIAL format uses HepG2, a human liver cell line, with measurements taken at 24 hours after chemical dosing in a 24-well plate. ATG_zfER1_EcoTox2 is one of 29 assay components calculated in the ATG_EcoTox2 assay. It is designed to make measurements of mRNA induction, a form of inducible reporter, as detected with fluorescence intensity signals by Reverse transcription polymerase chain reaction (RT-PCR) and Capillary electrophoresis technology.The assay endpoint ATG_zfER1_EcoTox2 was analyzed in the positive analysis fitting direction relative to DMSO as the negative control and baseline of activity. Using a type of inducible reporter, measures of mRNA for gain-of-signal activity can be used to understand the reporter gene at the transcription factor-level as they relate to the gene ER. Furthermore, this assay endpoint can be referred to as a primary readout, because this assay has produced multiple assay endpoints where this one serves a reporter gene function. […]

Chain of zebrafish Estrogen Receptor (ER1), esr1 (gene 259252) (P57717 whole entry, looked up): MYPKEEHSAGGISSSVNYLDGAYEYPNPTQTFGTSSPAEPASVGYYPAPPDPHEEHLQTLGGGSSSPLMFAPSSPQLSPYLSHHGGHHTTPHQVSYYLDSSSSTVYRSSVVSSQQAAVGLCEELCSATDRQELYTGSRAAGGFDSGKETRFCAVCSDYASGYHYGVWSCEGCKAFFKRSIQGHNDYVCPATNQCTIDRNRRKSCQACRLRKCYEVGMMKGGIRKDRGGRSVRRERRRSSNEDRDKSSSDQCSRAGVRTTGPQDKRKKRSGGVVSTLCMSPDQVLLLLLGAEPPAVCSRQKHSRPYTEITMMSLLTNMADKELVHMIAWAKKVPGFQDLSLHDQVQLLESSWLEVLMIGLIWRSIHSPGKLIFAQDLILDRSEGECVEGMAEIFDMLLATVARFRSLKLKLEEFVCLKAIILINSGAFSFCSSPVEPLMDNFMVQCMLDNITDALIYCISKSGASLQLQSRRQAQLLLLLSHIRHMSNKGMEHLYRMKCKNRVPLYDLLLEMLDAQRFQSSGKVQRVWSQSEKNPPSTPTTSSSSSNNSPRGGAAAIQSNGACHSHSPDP

For the compound `O=S(=O)(O)C(F)(F)C(F)(F)C(F)(F)C(F)(F)C(F)(F)C(F)(F)F`, the call was inactive.
